Drawing on ChEMBL document CHEMBL1157539, “Thousands of chemical starting points for antimalarial lead identification” (Nature, 2010), this text covers IFI for 88 compounds.

Whole data set: some 13,000 compounds, median “IFI” near 4, cut for the highest 2% near 17. Shown is part of a subset that was picked to be rich in the highest values.

A short description of this assay: GSK_TCMDC: Inhibition Frequency Index (IFI). The number of non-kinase HTS assays where a compound showed > 50 % inhibition, expressed as a percentage of the number of such assays in which the compound was tested. The assay is classed as functional.
`O=C(Nc1ccc([N+](=O)[O-])cc1Cl)c1cc2ccccc2cc1O` displayed an IFI of 12.8%.

Compound `Cc1cc(N[C@@H](Cc2ccccc2)C(=O)NCc2cccc(F)c2)nc(NCc2ccccc2C)n1` showed an IFI of 4.88%.

Regarding `CCc1c(CCNCCCCCCNC(C)Cc2ccc3c(c2CC)OCO3)ccc(OC)c1OC` (stereo not drawn), the IFI turned out to be 10.7%.

Compound `CC1CN(c2cccc3c2nc(-c2cncc(C#N)c2)n3CCNCc2ccccc2)CC(C)O1` (stereo not drawn) returned an IFI of 0%.

The compound `CN(C)c1ccc(NC2=NC(N)=NC(C)(C)N2)cc1` had an IFI of 1.82%.

As to `CCN(CC)CCCNC(=O)/C(=C/C=C/c1cc2cc(Cl)c(Cl)cc2[nH]1)OC`, the IFI was found to be 8.46%.

In turn, `CCCc1cc(=O)[nH]c(-n2nc(C)cc2NC(=O)C(CC)c2ccccc2)n1` (stereo not drawn) yielded an IFI of 18.5%.

In turn, `CNc1ccc(CNCc2cccc(-c3ccc(-c4nc5cc(C(F)(F)F)ccc5[nH]4)cc3)c2)cc1` showed an IFI of 18.8%.

Take `N=C(N)Nc1nc(-c2ccc(NC(=N)N3CCC[C@H]3CN3CCCC3)cc2)cs1`: the IFI came to 2.17%.

For the compound `c1ccc2c(CNCCCCCCNCc3c(OCC4CC4)ccc4ccccc34)c(OCC3CC3)ccc2c1`, the IFI is 18.7%.

Regarding `CCCCCCCn1c(=N)n(CC(O)c2ccc(Cl)c(Cl)c2)c2ccccc21` (stereo not drawn), the IFI is 17.6%.

Regarding `COc1ccc(CNCc2ccc(-c3ccc(-c4nc5cccc(C)c5[nH]4)cc3)cc2)cc1`, the IFI came to 13.1%.

The compound `FC(F)(F)c1ccc2[nH]c(-c3ccc(-c4cccc(CNCC5CCCO5)c4)s3)nc2c1` (stereo not drawn) gave an IFI of 7.92%.

`COc1ccc(Cc2cccc(C(C(=O)NCc3cc(Cl)cc(Cl)c3)N3CCN(C)CC3)c2)cc1` (stereo not drawn): the IFI was 7.75%.

The compound `Cc1cccc(Nc2c(-c3cc(Br)ccc3O)nc3ncccn23)c1` returned an IFI of 8.7%.

`CN(C)CCOc1ccc2c(=O)cc(CCc3cccc(F)c3F)n(CC(=O)N(C)Cc3ccc(-c4ccc(C(F)(F)F)cc4)cc3)c2c1` had an IFI of 2.92%.

For the compound `O=C(C=Cc1ccc(Cl)c(Cl)c1)NCCCCCN1CCCC(CCCNS(=O)(=O)c2cccc3cccnc23)C1` (stereo not drawn), the IFI amounted to 5.8%.

`CN(C)c1cccc2c(S(=O)(=O)Nc3cccc(CCN4CCC(N5CCCCC5)CC4)c3)cccc12` showed an IFI of 18%.

With `O=C(Nc1ccc(Cl)c(C(F)(F)F)c1)Nc1ccc(Cl)c(C(F)(F)F)c1`, the IFI stood at 12.7%.

Take `CCOc1cc(C(=O)NC2CCN(Cc3ccccc3)C2)ccc1-c1nc2cc(Cl)ccc2[nH]1` (stereo not drawn): the IFI is 2.14%.

With `N#Cc1cc(C(=O)c2cc(Br)ccc2O)cn(C2CCCCC2)c1=O`, the IFI is 2.78%.

As to `Cc1cc(=O)[nH]c(-n2nc(C)cc2NC(=O)CC(c2ccccc2)c2ccccc2)n1`, the IFI came out at 10.4%.

Regarding `O=C(Nc1ccc(Cl)c(C(F)(F)F)c1)N[C@H]1CCN(CCCCCNC(=O)C2CC2c2ccc(Cl)c(Cl)c2)C1` (stereo partly drawn), the IFI stood at 12.2%.

In turn, `COc1cc2nc(NCCc3cccc(Cl)c3)nc(NCc3ccccc3)c2cc1OC` returned an IFI of 17.1%.

`Clc1ccc(/N=C(/NCCCCCCCN/C(=N\c2ccc(Cl)cc2)Nc2ccc(Cl)cc2)Nc2ccc(Cl)cc2)cc1` gave an IFI of 17.1%.

As to `COc1ccccc1CN1CCC(CNC(=O)c2cc(-c3ccc(N(C)C)cc3)cs2)C1` (stereo not drawn), the IFI was found to be 13.7%.

In the case of `COc1ccc(CC2(c3ccc(F)cc3)N=C(N)N(CCCc3ccc4c(c3)OCO4)C2=O)cc1` (stereo not drawn), the IFI amounted to 6.45%.

`Oc1ccc2nc(NCCCc3ccccc3)nc(NCCCc3ccccc3)c2c1` registered an IFI of 10.9%.

For the compound `Cc1nc(-c2cccc(Nc3nccc(NCC(O)c4ccccc4)n3)c2)cs1` (stereo not drawn), the IFI came out at 24.1%.

`Cc1noc(C)c1-c1cccc(CNCc2ccc(-c3ccc(-c4nc5cc(F)ccc5[nH]4)cc3)cc2)c1` came in with an IFI of 8.91%.

`Fc1ccc(NC(S)=NN=Cc2ccccn2)cc1` displayed an IFI of 7.48%.

On to `CC(C)c1ccc(C=CC(=O)N2CCC(CCN3CCC(c4c[nH]c5ccccc45)CC3)CC2)cc1`, for which the IFI was 7.19%.

Compound `CCCCSc1ccc(CNCCCCCCNCc2ccc(SCCCC)c3ccccc23)c2ccccc12` registered an IFI of 14.8%.

`O=C(Nc1ccc(CN2CCOCC2)cc1)c1ccc(-c2ccc(Cl)cc2)o1` showed an IFI of 2.78%.

As for `CCCN1CCN(c2cc(S(=O)(=O)Nc3ccc(C(=O)NCc4cccc(C(F)(F)F)c4)cc3)ccc2OC)CC1`, the IFI came out at 24.1%.

Consider `Cc1ccc2c(=NN=Cc3cccc(F)c3)cc(C)[nH]c2c1`, for which the IFI was 5.15%.

`COc1ccc2[nH]ccc(=NN=Cc3ccc(Cl)cc3)c2c1` showed an IFI of 0.74%.

`Cc1nc2ccc(-c3ccc(OC(F)(F)F)cc3)cc2c(O)c1C#N`: the IFI was 1.82%.

Consider `Cc1ccc(NC(=O)c2cc(S(=O)(=O)NC(C)(C)C)ccc2C)nc1`, for which the IFI turned out to be 0%.

As for `O=C(Nc1ccc(-c2oc(C(=O)NCCc3cccc(Cl)c3)cc2-c2ccncc2)cc1)Nc1cccc(Cl)c1`, the IFI was 2.78%.

The compound `COc1cc2c(cc1CCNCCCCNCCc1cc3c(cc1OC)CCCC3)CCCC2` showed an IFI of 15.8%.

`N#Cc1ccc(N2CCN(Cc3cccc(-c4cccc(-c5nc6cc(C(F)(F)F)ccc6[nH]5)c4)c3)CC2)nc1` yielded an IFI of 1.92%.

`O=[N+]([O-])c1ccc(CNCCCCCCNCc2ccc([N+](=O)[O-])c3ccccc23)c2ccccc12`: the IFI came to 10.3%.

With `COc1ccc(CNC2Cc3ccccc3C2)cc1-c1ccc(S(=O)(=O)NCc2ccccc2)s1`, the IFI was determined as 12.3%.

Turning to `C=CCn1ccc2c3c(N)nc(N)nc3ccc21`, the IFI is 6.4%.

`CC(C)C[C@H](NC(=O)c1cc2ccccc2s1)C(=O)N[C@H]1CCN(Cc2ccc(OCCCN(C)C)c(Cl)c2)C1` gave an IFI of 17.2%.

The compound `OC(CNc1ccnc(Nc2cccc(Cl)c2)n1)c1cccc(C(F)(F)F)c1` (stereo not drawn) registered an IFI of 13.3%.

For `CN1CCN(CCCN(Cc2cccc(-c3cccc(CNCc4ccc5c(c4)OCO5)c3)c2)C(=O)CCC2CCCC2)CC1`, the IFI turned out to be 10.9%.

Compound `CC1CCN(Cc2cccc(C(=O)NCc3ccc(F)c(-c4cccc(CN5CCN[C@@H](C)C5)c4)c3)c2)CC1` had an IFI of 5.04%.

Regarding `Cc1[nH]c(C)c(-c2csc3ccccc23)c(=O)c1Cl`, the IFI amounted to 0%.

Take `CS(=O)(=O)c1ccc2c(c1)CCN(CCC1CCC(NC(=O)c3cc4cccc(Br)c4[nH]3)CC1)CC2` (stereo not drawn): the IFI turned out to be 7.59%.

`CC(CCCC(=O)Nc1ccc(CC(C)NCCc2cccc(Cl)c2)cc1)NCCc1cccc(Cl)c1` (stereo not drawn): the IFI was determined as 11.9%.

`CC1(CCc2ccccc2)N=C(N)N(Cc2ccccc2)C(=O)C1c1ccc(Cl)c(Cl)c1` (stereo not drawn) came in with an IFI of 19.2%.

`CN(C)C(CNC(=O)c1cc(-c2ccncc2)c(-c2ccc(NC(=O)Nc3cccc(Cl)c3)cc2)o1)c1ccccc1` (stereo not drawn): the IFI was found to be 8.11%.

For `Cc1ccccc1C(O)CNc1ccnc(Nc2cccc(C#N)c2)n1` (stereo not drawn), the IFI came out at 7.69%.

Take `COc1ccccc1CCNC(=O)c1cnc(N2CCN(c3ccncc3)CC2)c(Cl)c1`: the IFI was 10.4%.

With `CS(=O)(=O)NCCCNCc1ccc(-c2ccc(-c3nc4cc(C(F)(F)F)ccc4[nH]3)cc2)cc1`, the IFI is 5.94%.

`Cc1cc(N[C@@H](Cc2ccccc2)C(=O)NCc2cccc(F)c2)nc(NCC2CCCCC2)n1` registered an IFI of 27.9%.

On to `CCOC(=O)c1ccc(NC(=O)Nc2ccc(-c3cccc(-c4nc5cc(F)ccc5[nH]4)c3)cc2)cc1`, for which the IFI is 4.95%.

As for `Cc1ccccc1CCNC(=O)c1cnc(N2CCN(c3ccncc3)CC2)c(Cl)c1`, the IFI is 20.8%.

For the compound `c1cc(-c2ccc(CNC3CCOCC3)cc2)cc(-c2nc3ccccc3[nH]2)c1`, the IFI was determined as 0.97%.

On to `O=C(N[C@H]1CCN(Cc2ccc(OCCN3CCNCC3)c(Br)c2)C1)c1ccc(Cl)c(Cl)c1`, for which the IFI is 6.9%.

The compound `O=C(Nc1ccc(SC(F)(F)F)cc1)Nc1ccnc2ccccc12` yielded an IFI of 9.29%.

Compound `CC(N)(Cc1ccc(O)cc1)c1nnn[nH]1` (stereo not drawn) gave an IFI of 0%.

`CCOC(=O)c1cccc(NC(=O)Nc2cccc(-c3ncc(OCCCN)c4c3nc(-c3nonc3N)n4CC)c2)c1` gave an IFI of 16.5%.

Consider `O=C(NCCc1cccc(Cl)c1Cl)c1cnc(N2CCN(c3ccncc3)CC2)c(Cl)c1`, for which the IFI turned out to be 20%.

In turn, `CNC(=O)C(C)N(c1ccc(Cl)cc1)c1nc(C(C)(C)C)cs1` (stereo not drawn) yielded an IFI of 4.76%.

`FC(F)(F)c1cccc(CCNc2nccc(NCc3ccc(Cl)cc3Cl)n2)c1` registered an IFI of 25%.

As for `Nc1ccc(-c2ccc(NC(=O)Nc3cc(C(F)(F)F)ccc3F)cc2)cn1`, the IFI was found to be 1.32%.

Consider `N#Cc1ccc(CNCCCCCCNCc2ccc(C#N)c3ccccc23)c2ccccc12`, for which the IFI turned out to be 7.04%.

In turn, `CS(=O)(=O)c1cccc2sc(N3CCN(C(=O)c4ccc([N+](=O)[O-])o4)CC3)nc12` gave an IFI of 4%.

In turn, `C=C(C)CSc1nc2c(c(=O)n1CCc1ccccc1)C1(CCCC1)Cc1ccccc1-2` had an IFI of 0%.

The compound `Nc1cccc(CNCc2ccc(-c3cccc(-c4nc5cc(C(F)(F)F)ccc5[nH]4)c3)cc2)c1` registered an IFI of 15.2%.

`CC(C)COc1ccc(Cl)cc1Cc1ccc(-c2nc3ccc(C(F)(F)F)cc3[nH]2)o1` registered an IFI of 11.3%.

Compound `CC(C)CNCc1cccc(-c2ccc(CN(CCCN3CCN(C)CC3)C(=O)/C=C/c3ccccc3)cc2)c1` yielded an IFI of 5.15%.

`N=C1N=C(N)NC2(CCCCC2)N1OCCCOc1cccc2ccccc12` returned an IFI of 9.16%.

Turning to `COc1cc2ccccc2c(OC)c1CNCCCCCCNCc1c(OC)cc2ccccc2c1OC`, the IFI turned out to be 12.9%.

`Cc1[nH]c(C)c(-c2ccc(Oc3ccccc3)cc2)c(=O)c1Br` displayed an IFI of 6.11%.

On to `CCNC(=O)Nc1cccc(-c2cccc(-c3nc4cccc(C)c4[nH]3)c2)c1`, for which the IFI was 5.05%.

`Cc1ccc(C)c(NC(=O)Nc2ccc(C)c(-c3ccc(C(=O)Nc4ccncc4)cc3)c2)c1` returned an IFI of 14.1%.

`CCN(CC)CCCN(CCCN(CC)CC)c1cc(C)nc(Nc2ccc3cc(Br)ccc3c2)n1` showed an IFI of 4.35%.

`Cc1cccc(NC(=O)NCc2ccccc2)n1` displayed an IFI of 0.78%.

`CON=Cc1sc(CNCCCN=c2cc(O)c3ccccc3[nH]2)c(C)c1Br` gave an IFI of 6.52%.

The compound `O=C(Nc1ccc(Cl)c(Cl)c1)Nc1cc(C(F)(F)F)ccc1Cl` gave an IFI of 5.71%.

For the compound `Cc1ccc(F)c(OCC2CCN(c3ncc(C(=O)NC4CC4)cc3Cl)CC2)c1`, the IFI came out at 17.3%.

`COc1cc(NCCCNCC2c3ccccc3Oc3ccccc32)nc2ccccc12` gave an IFI of 20.8%.

On to `CC1(C)NC(N)=NC(=N)N1OCCOc1ccc(Cc2ccccc2)cc1`, for which the IFI came out at 4.41%.

As to `Nc1nc(N)c2c(ccc3c2ccn3Cc2ccc(Cl)cc2)n1`, the IFI was 13.2%.
